This passage reports growth results from PubChem BioAssay (NCI).

Structures are written as SMILES. The panel holds about 83,000 compounds, 20% with a hit somewhere; the sample as a whole holds those more often.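 Each cell line was grown in a 96-well plate and treated with one concentration of compound for 48 hours. Values below 10 were considered active.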 Active and inactive are the calls of the source.

The experiment deals with IGROV1 ovarian. The experiment is described as follows: NCI-60 one-dose screen, 48 h (100 = growth as untreated, 0 = no growth, -100 = all killed). The conditions noted are these: 10 µM unless noted.
As to `Clc1ccc(Nc2ncc(Cc3cccc(Cl)c3Cl)s2)cc1`, the growth is 93.3% (inactive).

As for `CCOC(=O)c1nnn(-c2no[n+]([O-])c2-c2ccc(OC)cc2)c1COc1cccc2cccnc12`, the growth is 23.5% (inactive).

Regarding `NC(=O)c1ccccc1OCC(=O)Nc1ccc(Cl)c(Cl)c1`, the growth is 84.2% (inactive).

As for `C=C1CC[C@@H]2C(C)(C)[C@H](O)CC[C@@]2(C)[C@@H]1COc1ccc2ccc(=O)oc2c1`, the growth was 60.7% (inactive).

Turning to `O=S(Nc1ccccc1)c1ccc(Cl)cc1` (stereo not given), the growth is 105% (inactive).

As to `COc1cccc(-c2cn3nc(-c4cn(C)c5ccccc45)sc3n2)c1`, the growth is 92.8% (inactive).

In the case of `COc1cc2c(cc1-c1c(C)noc1C)ncc1nc(CN3CCOCC3)n([C@H](C)COC(F)F)c12`, the growth is 36.2% (inactive).

For `CN1c2ccccc2S(=O)(=O)n2c(SCC(=O)Nc3nc4ccc(F)cc4s3)nnc21`, the growth was -22.6% (active).

On to `O=S(=O)(Nc1cc(Sc2nc3ccccc3s2)c(O)c2ccccc12)c1ccc2ccccc2c1`, for which the growth was 101% (inactive).

Take `Cn1c(C#N)ccc1-c1ccc(F)c(NC(=O)c2ccc(F)cc2)c1`: the growth is 74.2% (inactive).
